# How the values were obtained:
# Format in all cases: functional
# Plasmodium falciparum [1] = assay: GSK_TCMDC: Inhibition of Plasmodium falciparum 3D7 in whole red blood cells, using parasite LDH activity as an index of growth. Test compounds present at 2uM
# Plasmodium falciparum [2] = assay: GSK_TCMDC: Inhibition of Plasmodium falciparum Dd2 in whole red blood cells, using parasite LDH activity as an index of growth. Test compounds present at 2uM
# HepG2 = assay: GSK_TCMDC: Percent inhibition of human HepG2 cell line. Test compounds present at 10uM.
SMILES,Inhibition (Plasmodium falciparum [1]) [%],Inhibition (Plasmodium falciparum [2]) [%],Inhibition (HepG2) [%]
CS(=O)(=O)c1ccccc1CNC(=O)c1ccc(-c2cccc(-c3nc4cc(C(F)(F)F)ccc4[nH]3)c2)cc1,91,4,36
CCN(CC)CCN(Cc1ccc(-c2ccc(C(F)(F)F)cc2)cc1)C(=O)Cn1c(SCc2ccc(F)cc2)nc(=O)c2ccccc21.O=C(O)C(O)C(O)C(=O)O,98,48,47
Cc1onc(-c2ccccc2)c1-c1nc(NCc2ccccc2Cl)no1,99,92,2
COc1ccccc1-c1ccc2nnc(SCC(=O)Nc3ccc4c(c3)OCCO4)n2n1,99,5,9
O=C(Nc1ccc2c(c1)CCC2)c1nc(N2CCN(c3ccncc3)CC2)ccc1Cl.O=C(O)C(F)(F)F,100,97,55
CS(=O)(=O)N(c1cccc(F)c1)c1cc(C(=O)N[C@@H](Cc2ccccc2)[C@H](O)CNCc2cccc(C(F)(F)F)c2)cc(N2CCCC2=O)c1.O=CO,98,92,14
COc1ccc(-c2cc(C(=O)Nc3ccc(CCCN(C)Cc4ccc(OC)c(OC)c4)cc3)c3ccccc3n2)cc1,92,47,40
COc1ccc(S(=O)(=O)N2CCC(NS(=O)(=O)c3ccc(F)cc3)CC2)cc1,80,0,3
CCNCc1ccc(-c2cc3ncnc(Nc4ccc(OCc5cccc(F)c5)c(Cl)c4)c3s2)[nH]1,100,74,22
Br.Oc1cccc(CCNCCCCCCNCCc2ccc(Cl)cc2)c1,96,0,23
CCCCc1cc(NCc2ccncc2)nc(Nc2ccc(C)cc2)n1,100,59,7
COc1ccc2ncc(F)c(CCN3CCC(NCc4cc(C)c5c(c4)OCCO5)CC3)c2n1.Cl,100,67,20
CCCCCCCCCn1c(NCc2cc(Cl)ccc2O)nc2ccccc21,97,92,13
NCC1CCCN1Cc1cccc(-c2cccc(-c3nc4cc(F)ccc4[nH]3)c2)c1.O=C(O)C(F)(F)F (configuration not stated),100,65,10
CCNc1cc(C)nc(Nc2ccc(C)cc2)n1,100,85,12
Cc1ccc(O)c(C(=O)c2cnc3c(c2)c(-c2ccc(F)cc2)c(C#N)c(=O)n3C)c1,93,56,17
O=S(=O)(c1ccc(NC(S)=NN=Cc2ccccn2)cc1)N1CCCCC1,98,56,43
Fc1ccc2c(NN=Cc3ccccc3)ccnc2c1,100,99,1
COc1cc(N(Cc2ccccc2C)S(=O)(=O)Cc2ccccc2[N+](=O)[O-])c(OC)cc1Cl,94,44,16
CC1CCN(c2nc(C(=O)Nc3ccc(F)cc3C(F)(F)F)c(C(C)C)s2)CC1.O=C(O)C(F)(F)F,100,66,5

SMILES,Inhibition (Plasmodium falciparum [1]) [%],Inhibition (Plasmodium falciparum [2]) [%],Inhibition (HepG2) [%]
CC(C)CN(c1nc(C(=O)NNC(=O)[C@H](CC2CC2)NC(=O)c2cc3cc(OCCN(C)C)ccc3o2)cs1)C1CC1,87,97,0
NS(=O)(=O)NCCCN1CCN(c2ccccc2)CC1,90,73,2
CCCCC(=O)N(CCOC)Cc1ccc(-c2ccc(CNCCC)cn2)cc1.O=C(O)C(F)(F)F,99,68,30
O=C(/C=C/c1ccc(Cl)cc1)NCCCCCN1CCCC(C(=O)Nc2ccc(Cl)c(Cl)c2)C1 (configuration not stated),96,3,27
CSC1=NC(=Nc2c(C)cccc2C)C2(CCC(C(C)(C)C)CC2)N1c1ccc(O)cc1.I (configuration not stated),97,93,5
Cl.O=C(Nc1ccccc1Br)N[C@@H]1CCN(c2ccnc3ccccc23)C1,91,90,25
Cc1nc2nc(N)nc(N)c2c(C)c1Cc1ccccc1I.Cl,96,0,63
O=C(/C=C/c1ccc(Cl)c(Cl)c1)NCCCCCN1CC[C@H](NC(=O)/C=C/c2ccccc2)C1,93,1,10
Cc1cc(C(=O)Nc2ccc3c(c2)CCN3C2CCN(Cc3cccc4cc[nH]c34)C2)no1 (configuration not stated),97,96,0
CN(C)C(=O)CCCn1c(CNCCCNc2cc(=O)c3ccccc3[nH]2)cc2c(Cl)cc(Cl)cc21.Cl,89,0,1
COc1ccc(CCN(C)CCc2ccc(NC(=O)c3cccc4c(=O)c5ccccc5sc34)cc2)cc1,95,33,24
Br.COc1cc(OCCCCCCON2C(=N)N=C(N)NC2(C)C)cc(OC)c1OC,94,93,41
Cc1ncc([N+](=O)[O-])n1CCOC(=O)NC(NCC1COc2ccccc2O1)C(Cl)(Cl)Cl (configuration not stated),100,78,0
CCN1CCN(c2ccc(Nc3ccnc4ccc(Br)cc34)cc2)CC1,98,86,37
COc1ccccc1N1CCN(c2cccc3c2nc(-c2cncc(C#N)c2)n3CCNCc2ccccc2)CC1.O=C(O)C(F)(F)F,100,81,0
CCOC(=O)c1ccc(NC(=O)Nc2cccc(-c3cccc(-c4nc5cc(F)ccc5[nH]4)c3)c2)cc1,100,100,85
Cc1ccc(O)cc1Nc1ccnc2cc(-c3ccccc3)ccc12.Cl,100,99,45
Cc1ccn2cc(-c3ccc(NC(=O)c4ccc(Br)o4)cc3)nc2c1,98,41,100
COC(=O)[C@@H](NC(=O)[C@H](CC(C)C)Nc1ccc(C#N)c2ccccc12)c1ccc(O)cc1.O=C(O)C(F)(F)F,98,87,4
Cc1cc(NCCC(=O)NCCOc2ccccc2)nc(NCCc2ccc(F)cc2)n1.O=C(O)C(F)(F)F,97,4,14

SMILES,Inhibition (Plasmodium falciparum [1]) [%],Inhibition (Plasmodium falciparum [2]) [%],Inhibition (HepG2) [%]
COc1cccc2c(N/N=C/c3ccccc3[N+](=O)[O-])cc(C)nc12,99,32,0
O=[N+]([O-])c1cccc(Nc2cncc(-c3ccc(CO)cc3)c2)c1,85,96,16
O=C(O)C(F)(F)F.O=S(=O)(NCCN1CCCC1)c1cccc(-c2ccc(CNCc3ccc(F)cc3)cc2)c1,100,41,38
CC(C)(C)OC(=O)Cn1cnc2cc(NC(=O)c3cc([N+](=O)[O-])cc([N+](=O)[O-])c3)ccc21,100,97,11
O=S(=O)(NC1=NCCC1)c1cccc(Nc2nc(C(F)(F)F)nc3ccccc23)c1,83,8,6
Cc1cccc2nc(-c3cccc(-c4cccc(NC(=O)c5ccncc5)c4)c3)[nH]c12,100,78,22
Cc1ccccc1CNc1noc(-c2c(-c3ccccc3)noc2C)n1,94,70,0
Cc1cccc2nc(-c3ccc(-c4ccc(NC(=O)Nc5ccc(Cl)c(Cl)c5)cc4)s3)[nH]c12,100,100,100
CN(C)CC(=O)N(Cc1ccc(Cl)c(Cl)c1)Cc1csc(-c2ccc(CNCc3ccccc3)cc2)n1.O=C(O)C(F)(F)F,96,32,30
O=C(NCCc1ccccc1F)c1ccc(N2CCN(c3ccncc3)CC2)cn1.O=C(O)C(F)(F)F,93,18,8
COc1ccc2c(=NN=Cc3cccc(C)n3)cc(-c3ccccc3)[nH]c2c1,97,25,0
COc1ccccc1N1CCN(C(C(=O)NCc2ccc3c(c2)OCO3)c2ccc3c(c2)OCCCO3)CC1 (configuration not stated),88,13,15
CCOc1ccc(C(C)NC(=O)Nc2ccccc2)cc1OCC (configuration not stated),96,95,14
CCNc1cc(C(=O)N[C@@H](Cc2ccccc2)[C@H](O)CNC(C)(C)CCCC(C)C)cc(N2CCCCS2(=O)=O)c1.O=CO,98,98,5
O=C(NCCCCN1CCC(C(c2ccccc2)c2ccccc2)CC1)c1ccc(NC(=O)c2ccc(Cl)cc2)cc1,100,47,12
COC(=O)c1ccc(-c2ccc(C(=O)NCC3CCN(c4nc(N)c5cc(OC)c(OC)cc5n4)CC3)cc2)cc1,98,100,53
Cl.O=C(Nc1cccc(C2=NCCCN2)c1)Nc1cccc(C2=NCCCN2)c1,81,70,5
Cc1cccc(CNc2nc(C)cc(NCCC(=O)NCc3cccc(F)c3)n2)c1.O=C(O)C(F)(F)F,84,13,23
N=C(N)NN=CC(=O)Nc1ccc(Cl)c(Cl)c1,97,0,0

# Reference: ChEMBL document CHEMBL1157539, “Thousands of chemical starting points for antimalarial lead identification” (Nature, 2010)
